From the supplement of paper PMC11732987, “Enantioselective OTUD7B fragment discovery through chemoproteomics screening and high-throughput optimisation” (Communications Chemistry, 2025)

Assays:
Test in all cases: log2 ratio of Biotin-Ahx-Ub-VS probe labelling (fragment/DMSO); higher = less target engagement (more negative = stronger competition), active = hit call of the paper (q ≤ 0.05, log2 ratio ≤ -1)
Settings in all cases: compound concentration: 200 uM; treatment time: 3 h
USP19 = target: T1, USP19 (UniProt O94966)
T1 sequence (whole entry): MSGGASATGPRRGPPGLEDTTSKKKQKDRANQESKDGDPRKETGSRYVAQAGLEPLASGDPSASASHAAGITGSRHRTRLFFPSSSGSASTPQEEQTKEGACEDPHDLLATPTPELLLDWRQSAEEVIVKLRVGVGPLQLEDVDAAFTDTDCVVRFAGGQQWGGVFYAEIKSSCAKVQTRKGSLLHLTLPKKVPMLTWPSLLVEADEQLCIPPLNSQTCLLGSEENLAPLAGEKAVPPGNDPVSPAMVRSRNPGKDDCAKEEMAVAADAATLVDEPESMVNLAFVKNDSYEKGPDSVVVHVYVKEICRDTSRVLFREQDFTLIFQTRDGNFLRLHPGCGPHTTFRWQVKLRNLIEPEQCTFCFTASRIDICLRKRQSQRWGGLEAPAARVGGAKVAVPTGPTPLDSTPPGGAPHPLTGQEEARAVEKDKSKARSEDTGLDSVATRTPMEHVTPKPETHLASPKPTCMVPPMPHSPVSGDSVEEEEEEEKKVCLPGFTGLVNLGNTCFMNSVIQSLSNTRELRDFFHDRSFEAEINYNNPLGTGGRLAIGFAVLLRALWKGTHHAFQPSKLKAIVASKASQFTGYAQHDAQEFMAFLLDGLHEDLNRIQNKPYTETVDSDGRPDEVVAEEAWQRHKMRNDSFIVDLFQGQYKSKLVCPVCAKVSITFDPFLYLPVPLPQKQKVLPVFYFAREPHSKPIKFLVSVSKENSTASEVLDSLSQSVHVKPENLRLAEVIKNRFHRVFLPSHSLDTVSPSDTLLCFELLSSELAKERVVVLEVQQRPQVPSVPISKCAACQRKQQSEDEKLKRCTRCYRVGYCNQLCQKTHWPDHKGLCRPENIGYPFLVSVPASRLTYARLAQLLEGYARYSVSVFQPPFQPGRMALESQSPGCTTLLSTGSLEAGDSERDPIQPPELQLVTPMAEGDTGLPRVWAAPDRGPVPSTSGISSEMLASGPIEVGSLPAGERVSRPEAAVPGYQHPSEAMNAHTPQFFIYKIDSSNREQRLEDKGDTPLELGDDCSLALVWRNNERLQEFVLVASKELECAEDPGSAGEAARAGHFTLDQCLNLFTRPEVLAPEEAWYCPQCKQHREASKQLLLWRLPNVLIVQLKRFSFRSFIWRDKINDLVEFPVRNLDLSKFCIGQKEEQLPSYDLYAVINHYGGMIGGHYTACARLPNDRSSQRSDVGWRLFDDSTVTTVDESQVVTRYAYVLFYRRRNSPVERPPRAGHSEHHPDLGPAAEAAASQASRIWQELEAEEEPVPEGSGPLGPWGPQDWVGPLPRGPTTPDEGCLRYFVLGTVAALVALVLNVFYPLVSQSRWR
Summary of the method: (§1)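 Labelling with Biotin-Ahx-Ub-VS (0.5 µM final, 1 h) followed a 3 h triplicate treatment of HEK293T lysate (495 µg per sample, Tris/CHAPS/IGEPAL buffer with protease inhibitors) with fragment at 200 µM or vehicle. Labelled DUBs were NeutrAvidin-enriched, digested with LysC and trypsin, and run by diaPASEF LC-MS/MS. The values, average log2 fragment/vehicle ratios by unpaired t-test, come from global-median-normalised Spectronaut label-free quantities. Proteins with ≥2 unique peptides were used.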

USP24 = USP24 (UniProt Q9UPU5)
Chain of USP24 (Q9UPU5 whole entry): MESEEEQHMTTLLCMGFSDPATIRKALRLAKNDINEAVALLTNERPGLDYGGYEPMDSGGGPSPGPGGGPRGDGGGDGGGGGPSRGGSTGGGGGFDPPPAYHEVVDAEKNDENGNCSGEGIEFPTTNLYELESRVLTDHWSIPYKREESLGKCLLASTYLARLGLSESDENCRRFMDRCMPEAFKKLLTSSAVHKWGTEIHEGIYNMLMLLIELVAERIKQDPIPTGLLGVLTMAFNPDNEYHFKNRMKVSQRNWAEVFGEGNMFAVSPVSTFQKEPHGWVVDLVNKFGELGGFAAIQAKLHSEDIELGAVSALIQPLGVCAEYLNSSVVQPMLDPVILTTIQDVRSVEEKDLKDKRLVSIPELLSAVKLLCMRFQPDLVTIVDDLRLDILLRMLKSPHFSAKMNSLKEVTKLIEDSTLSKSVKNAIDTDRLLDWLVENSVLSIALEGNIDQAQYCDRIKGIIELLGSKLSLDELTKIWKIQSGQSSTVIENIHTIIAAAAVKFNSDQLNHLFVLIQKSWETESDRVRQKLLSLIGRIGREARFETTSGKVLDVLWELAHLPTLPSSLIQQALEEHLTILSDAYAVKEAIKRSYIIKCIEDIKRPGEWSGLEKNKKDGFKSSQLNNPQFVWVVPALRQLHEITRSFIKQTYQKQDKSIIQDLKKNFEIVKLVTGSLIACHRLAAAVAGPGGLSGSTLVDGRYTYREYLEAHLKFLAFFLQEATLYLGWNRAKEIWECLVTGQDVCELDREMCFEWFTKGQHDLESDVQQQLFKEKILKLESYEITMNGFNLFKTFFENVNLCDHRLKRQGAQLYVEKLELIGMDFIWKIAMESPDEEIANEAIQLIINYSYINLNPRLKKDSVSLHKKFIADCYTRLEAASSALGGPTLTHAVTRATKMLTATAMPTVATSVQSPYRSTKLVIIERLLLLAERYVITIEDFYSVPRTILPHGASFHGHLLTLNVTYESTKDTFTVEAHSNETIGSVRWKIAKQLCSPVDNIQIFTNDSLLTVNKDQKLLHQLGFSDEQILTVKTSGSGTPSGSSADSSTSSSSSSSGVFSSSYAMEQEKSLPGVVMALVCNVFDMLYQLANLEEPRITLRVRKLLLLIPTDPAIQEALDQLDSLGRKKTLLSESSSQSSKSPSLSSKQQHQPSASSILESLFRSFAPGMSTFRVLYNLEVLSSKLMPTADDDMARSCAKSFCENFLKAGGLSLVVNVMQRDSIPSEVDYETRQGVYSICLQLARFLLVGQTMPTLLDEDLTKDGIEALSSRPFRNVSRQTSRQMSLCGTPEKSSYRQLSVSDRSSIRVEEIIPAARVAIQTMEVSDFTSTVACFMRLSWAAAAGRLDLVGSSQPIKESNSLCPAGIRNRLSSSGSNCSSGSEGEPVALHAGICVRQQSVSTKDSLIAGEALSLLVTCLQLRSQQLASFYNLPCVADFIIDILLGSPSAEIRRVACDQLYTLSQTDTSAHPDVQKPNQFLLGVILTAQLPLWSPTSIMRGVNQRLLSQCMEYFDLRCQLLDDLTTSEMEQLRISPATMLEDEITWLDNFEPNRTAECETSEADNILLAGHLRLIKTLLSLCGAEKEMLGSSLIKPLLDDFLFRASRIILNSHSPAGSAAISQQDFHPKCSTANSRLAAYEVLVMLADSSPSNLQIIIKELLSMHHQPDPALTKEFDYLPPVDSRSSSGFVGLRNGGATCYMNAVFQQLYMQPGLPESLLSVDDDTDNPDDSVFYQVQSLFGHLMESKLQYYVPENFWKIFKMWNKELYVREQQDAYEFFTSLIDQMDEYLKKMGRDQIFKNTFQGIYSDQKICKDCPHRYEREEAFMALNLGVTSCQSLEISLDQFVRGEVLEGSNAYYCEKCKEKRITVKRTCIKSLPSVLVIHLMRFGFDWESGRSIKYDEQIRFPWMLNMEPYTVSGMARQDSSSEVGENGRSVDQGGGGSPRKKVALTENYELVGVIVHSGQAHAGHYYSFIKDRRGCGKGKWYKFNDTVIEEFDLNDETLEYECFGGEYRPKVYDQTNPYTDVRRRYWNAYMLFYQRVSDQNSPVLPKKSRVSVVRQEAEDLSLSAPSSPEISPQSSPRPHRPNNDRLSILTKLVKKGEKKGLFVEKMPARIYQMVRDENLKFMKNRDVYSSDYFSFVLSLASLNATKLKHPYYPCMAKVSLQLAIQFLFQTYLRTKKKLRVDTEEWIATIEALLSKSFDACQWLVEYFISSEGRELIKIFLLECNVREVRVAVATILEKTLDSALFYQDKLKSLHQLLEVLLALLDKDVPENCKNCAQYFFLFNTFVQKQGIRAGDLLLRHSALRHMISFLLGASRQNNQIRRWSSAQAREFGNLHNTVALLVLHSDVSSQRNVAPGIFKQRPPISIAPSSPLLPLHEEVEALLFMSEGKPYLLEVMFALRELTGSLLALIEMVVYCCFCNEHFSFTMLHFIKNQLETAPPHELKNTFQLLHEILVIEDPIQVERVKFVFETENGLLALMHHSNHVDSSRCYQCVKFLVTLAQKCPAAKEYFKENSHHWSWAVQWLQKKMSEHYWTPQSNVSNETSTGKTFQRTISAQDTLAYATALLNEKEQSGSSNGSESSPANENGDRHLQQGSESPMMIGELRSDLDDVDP
Summary of the method: as §1

USP25 = target: T2, USP25 (UniProt Q9UHP3)
T2 sequence (whole entry): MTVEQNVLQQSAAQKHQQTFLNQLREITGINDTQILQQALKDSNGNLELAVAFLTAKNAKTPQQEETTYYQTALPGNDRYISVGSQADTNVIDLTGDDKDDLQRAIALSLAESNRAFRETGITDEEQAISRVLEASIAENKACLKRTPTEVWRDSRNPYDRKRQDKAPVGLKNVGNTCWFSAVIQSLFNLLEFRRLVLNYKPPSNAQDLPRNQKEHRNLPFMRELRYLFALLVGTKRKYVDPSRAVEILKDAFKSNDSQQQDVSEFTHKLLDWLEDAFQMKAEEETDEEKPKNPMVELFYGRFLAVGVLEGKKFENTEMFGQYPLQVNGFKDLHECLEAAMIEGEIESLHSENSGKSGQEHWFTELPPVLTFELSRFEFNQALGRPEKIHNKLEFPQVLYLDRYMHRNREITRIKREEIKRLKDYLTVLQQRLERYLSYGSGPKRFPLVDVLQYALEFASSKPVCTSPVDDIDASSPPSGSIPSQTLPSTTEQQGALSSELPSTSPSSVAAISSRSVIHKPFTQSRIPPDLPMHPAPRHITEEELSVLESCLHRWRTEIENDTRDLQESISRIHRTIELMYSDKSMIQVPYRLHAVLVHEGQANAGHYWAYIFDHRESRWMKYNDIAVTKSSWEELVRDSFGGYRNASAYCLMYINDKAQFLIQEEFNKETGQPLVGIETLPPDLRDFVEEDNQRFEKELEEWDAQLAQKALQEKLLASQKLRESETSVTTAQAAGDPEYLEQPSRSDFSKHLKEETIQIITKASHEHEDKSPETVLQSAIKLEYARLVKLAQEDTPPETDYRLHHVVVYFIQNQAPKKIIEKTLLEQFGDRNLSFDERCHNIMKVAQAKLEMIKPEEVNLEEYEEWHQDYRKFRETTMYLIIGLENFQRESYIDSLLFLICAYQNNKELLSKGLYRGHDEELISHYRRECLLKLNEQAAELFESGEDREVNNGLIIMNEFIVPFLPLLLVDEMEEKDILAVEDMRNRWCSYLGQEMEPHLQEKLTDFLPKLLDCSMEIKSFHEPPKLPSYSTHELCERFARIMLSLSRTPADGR
Summary of the method: as §1

USP28 = target: T3, USP28 (UniProt Q96RU2)
T3 sequence (whole entry): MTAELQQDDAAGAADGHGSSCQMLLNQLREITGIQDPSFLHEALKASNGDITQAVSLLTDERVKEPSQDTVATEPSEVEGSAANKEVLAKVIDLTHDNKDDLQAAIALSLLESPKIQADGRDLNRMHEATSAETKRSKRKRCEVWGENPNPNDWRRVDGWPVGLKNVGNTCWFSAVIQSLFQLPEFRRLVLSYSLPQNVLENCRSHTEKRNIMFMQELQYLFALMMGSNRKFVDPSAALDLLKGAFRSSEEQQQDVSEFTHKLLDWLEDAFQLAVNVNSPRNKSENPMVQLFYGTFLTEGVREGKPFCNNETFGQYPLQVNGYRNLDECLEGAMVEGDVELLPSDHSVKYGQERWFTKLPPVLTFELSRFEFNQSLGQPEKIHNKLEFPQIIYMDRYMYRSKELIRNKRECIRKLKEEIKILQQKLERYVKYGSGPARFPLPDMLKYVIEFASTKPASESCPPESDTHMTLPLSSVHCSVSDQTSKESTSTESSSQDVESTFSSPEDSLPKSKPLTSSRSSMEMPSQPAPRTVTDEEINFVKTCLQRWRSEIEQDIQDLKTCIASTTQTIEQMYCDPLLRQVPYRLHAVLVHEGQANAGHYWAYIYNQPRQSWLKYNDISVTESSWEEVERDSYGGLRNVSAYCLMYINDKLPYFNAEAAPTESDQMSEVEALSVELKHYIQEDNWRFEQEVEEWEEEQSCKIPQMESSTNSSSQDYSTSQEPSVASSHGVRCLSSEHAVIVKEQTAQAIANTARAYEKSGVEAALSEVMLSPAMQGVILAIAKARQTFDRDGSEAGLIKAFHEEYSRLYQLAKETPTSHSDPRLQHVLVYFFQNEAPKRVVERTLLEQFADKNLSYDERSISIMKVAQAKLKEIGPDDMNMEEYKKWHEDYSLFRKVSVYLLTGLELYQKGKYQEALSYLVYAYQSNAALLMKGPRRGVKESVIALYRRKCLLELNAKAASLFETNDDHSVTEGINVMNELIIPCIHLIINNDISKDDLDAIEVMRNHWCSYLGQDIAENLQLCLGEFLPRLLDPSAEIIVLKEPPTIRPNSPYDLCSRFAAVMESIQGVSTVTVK
Summary of the method: as §1

Measured: log2 ratio of Biotin-Ahx-Ub-VS probe labelling

O=C(CCl)N1CCCCC12CCOCC2
inactive: USP19 -0.481 | USP24 -0.606 | USP25 -0.341 | USP28 -0.65
